Counter-ions that a name gives are not always drawn. In all, about 1,500 compounds were measured (“Excess HSA synergy score (sum over dose matrix of excess over highest single agent)”: median about 43, lowest 2% from about -900 on). This is one part of a sample in which the lowest values are shown more often than they occur.
Test system: PEO-1
Assay: Excess HSA synergy score (sum over dose matrix of excess over highest single agent) (score (summed % response)); higher = less synergy / more antagonism (negative = synergy)
Details: 72 h, read-out: viability/apoptosis luminescence (CellTiter-Glo or Caspase3-Glo / not stated per table)
[1] = matrix design: 6x6, 5-fold dilutions (primary screen)
[2] = matrix design: 10x10, 9-step dilutions (confirmatory)

SMILES | Excess HSA synergy score [1] | Excess HSA synergy score [2]
COc1ccc(-c2c(-c3ccc(O)cc3O)n[nH]c2C)cc1 + CC[C@H](NC(=O)[C@H](C)NC)C(=O)N1C[C@@H](O)C[C@H]1Cc1c(-c2[nH]c3cc(F)ccc3c2C[C@@H]2C[C@H](O)CN2C(=O)[C@H](CC)NC(=O)[C@H](C)NC)[nH]c2cc(F)ccc12 [Birinapant] | 59.5 | –
COc1cccc2c(NCc3ccccc3)nc(-n3c(N)nc4ccccc43)nc12 + CC[C@H](NC(=O)[C@H](C)NC)C(=O)N1C[C@@H](O)C[C@H]1Cc1c(-c2[nH]c3cc(F)ccc3c2C[C@@H]2C[C@H](O)CN2C(=O)[C@H](CC)NC(=O)[C@H](C)NC)[nH]c2cc(F)ccc12 [Birinapant] | 17 | –
Cc1c(CN2CCN(S(C)(=O)=O)CC2)sc2c(N3CCOCC3)nc(-c3cnc(N)nc3)nc12 + CC[C@H](NC(=O)[C@H](C)NC)C(=O)N1C[C@@H](O)C[C@H]1Cc1c(-c2[nH]c3cc(F)ccc3c2C[C@@H]2C[C@H](O)CN2C(=O)[C@H](CC)NC(=O)[C@H](C)NC)[nH]c2cc(F)ccc12 [Birinapant] | 87.6 | –
CC(C)(O)CC[C@@H](O)[C@](C)(O)[C@H]1CC[C@@]2(O)C3=CC(=O)[C@@H]4C[C@@H](O)[C@@H](O)C[C@]4(C)[C@H]3CC[C@]12C [20-hydroxyecdysone] + CC[C@H](NC(=O)[C@H](C)NC)C(=O)N1C[C@@H](O)C[C@H]1Cc1c(-c2[nH]c3cc(F)ccc3c2C[C@@H]2C[C@H](O)CN2C(=O)[C@H](CC)NC(=O)[C@H](C)NC)[nH]c2cc(F)ccc12 [Birinapant] | 229 | –
C/C=C1\NC(=O)[C@H]2CSSCC/C=C/[C@H](CC(=O)N[C@H](C(C)C)C(=O)N2)OC(=O)[C@H](C(C)C)NC1=O [Romidepsin] + CC[C@H](NC(=O)[C@H](C)NC)C(=O)N1C[C@@H](O)C[C@H]1Cc1c(-c2[nH]c3cc(F)ccc3c2C[C@@H]2C[C@H](O)CN2C(=O)[C@H](CC)NC(=O)[C@H](C)NC)[nH]c2cc(F)ccc12 [Birinapant] | -212 | -1300
COc1ccc2c(OCc3nnc4ccc(-c5ccccc5)nn34)ccnc2c1 + CC[C@H](NC(=O)[C@H](C)NC)C(=O)N1C[C@@H](O)C[C@H]1Cc1c(-c2[nH]c3cc(F)ccc3c2C[C@@H]2C[C@H](O)CN2C(=O)[C@H](CC)NC(=O)[C@H](C)NC)[nH]c2cc(F)ccc12 [Birinapant] | -55.6 | –
O=C(Nc1ccccc1Br)N[C@@H]1CCN(c2ccc(C(F)(F)F)cn2)C1 + CC[C@H](NC(=O)[C@H](C)NC)C(=O)N1C[C@@H](O)C[C@H]1Cc1c(-c2[nH]c3cc(F)ccc3c2C[C@@H]2C[C@H](O)CN2C(=O)[C@H](CC)NC(=O)[C@H](C)NC)[nH]c2cc(F)ccc12 [Birinapant] | -16.5 | –
CCCCCNC(=O)N1CCC(CN(Cc2ccc(Cl)cc2)Cc2ccc([N+](=O)[O-])s2)C1 (stereo not drawn) + CC[C@H](NC(=O)[C@H](C)NC)C(=O)N1C[C@@H](O)C[C@H]1Cc1c(-c2[nH]c3cc(F)ccc3c2C[C@@H]2C[C@H](O)CN2C(=O)[C@H](CC)NC(=O)[C@H](C)NC)[nH]c2cc(F)ccc12 [Birinapant] | -0.0169 | –
N#CC1(c2cccc(C(=O)Nc3cc(Oc4ccc5nc(NC(=O)C6CC6)sc5n4)ccc3F)c2Cl)CC1 [Takeda-6d] + CC[C@H](NC(=O)[C@H](C)NC)C(=O)N1C[C@@H](O)C[C@H]1Cc1c(-c2[nH]c3cc(F)ccc3c2C[C@@H]2C[C@H](O)CN2C(=O)[C@H](CC)NC(=O)[C@H](C)NC)[nH]c2cc(F)ccc12 [Birinapant] | 135 | –
O=c1ccn(C2OC(CO)C(O)C2F)c(=O)[nH]1 (stereo not drawn) + CC[C@H](NC(=O)[C@H](C)NC)C(=O)N1C[C@@H](O)C[C@H]1Cc1c(-c2[nH]c3cc(F)ccc3c2C[C@@H]2C[C@H](O)CN2C(=O)[C@H](CC)NC(=O)[C@H](C)NC)[nH]c2cc(F)ccc12 [Birinapant] | 232 | –
COc1cc(C(C)=O)ccc1OCCCN1CCC(c2noc3cc(F)ccc23)CC1 [Iloperidone] + CC[C@H](NC(=O)[C@H](C)NC)C(=O)N1C[C@@H](O)C[C@H]1Cc1c(-c2[nH]c3cc(F)ccc3c2C[C@@H]2C[C@H](O)CN2C(=O)[C@H](CC)NC(=O)[C@H](C)NC)[nH]c2cc(F)ccc12 [Birinapant] | 75 | –
O[C@@H](CNC[C@H](O)[C@H]1CCc2cc(F)ccc2O1)[C@@H]1CCc2cc(F)ccc2O1 (racemic) [rac Nebivolol hydrochloride] + CC[C@H](NC(=O)[C@H](C)NC)C(=O)N1C[C@@H](O)C[C@H]1Cc1c(-c2[nH]c3cc(F)ccc3c2C[C@@H]2C[C@H](O)CN2C(=O)[C@H](CC)NC(=O)[C@H](C)NC)[nH]c2cc(F)ccc12 [Birinapant] | 50.2 | –
Clc1ccc(-c2nc3sccn3c2/C=N/OCc2ccc(Cl)c(Cl)c2)cc1 + CC[C@H](NC(=O)[C@H](C)NC)C(=O)N1C[C@@H](O)C[C@H]1Cc1c(-c2[nH]c3cc(F)ccc3c2C[C@@H]2C[C@H](O)CN2C(=O)[C@H](CC)NC(=O)[C@H](C)NC)[nH]c2cc(F)ccc12 [Birinapant] | 56.2 | –
CN1C(=O)C(Cc2c[nH]c3ccccc23)NC1=S (stereo not drawn) [Necrostatin-1] + CC[C@H](NC(=O)[C@H](C)NC)C(=O)N1C[C@@H](O)C[C@H]1Cc1c(-c2[nH]c3cc(F)ccc3c2C[C@@H]2C[C@H](O)CN2C(=O)[C@H](CC)NC(=O)[C@H](C)NC)[nH]c2cc(F)ccc12 [Birinapant] | 340 | –
O=C(Nc1nc2cccc(-c3ccc(CN4CCS(=O)(=O)CC4)cc3)n2n1)C1CC1 [Filgotinib] + CC[C@H](NC(=O)[C@H](C)NC)C(=O)N1C[C@@H](O)C[C@H]1Cc1c(-c2[nH]c3cc(F)ccc3c2C[C@@H]2C[C@H](O)CN2C(=O)[C@H](CC)NC(=O)[C@H](C)NC)[nH]c2cc(F)ccc12 [Birinapant] | 94.7 | –
CN1CCCN=C1/C=C/c1cccs1 [Pyrantel pamoate] + CC[C@H](NC(=O)[C@H](C)NC)C(=O)N1C[C@@H](O)C[C@H]1Cc1c(-c2[nH]c3cc(F)ccc3c2C[C@@H]2C[C@H](O)CN2C(=O)[C@H](CC)NC(=O)[C@H](C)NC)[nH]c2cc(F)ccc12 [Birinapant] | 18.2 | –
C[C@H](NC(=O)C(=O)Nc1ccccc1C(C)(C)C)C(=O)N[C@@H](CC(=O)O)C(=O)COc1c(F)c(F)cc(F)c1F [Emricasan] + CC[C@H](NC(=O)[C@H](C)NC)C(=O)N1C[C@@H](O)C[C@H]1Cc1c(-c2[nH]c3cc(F)ccc3c2C[C@@H]2C[C@H](O)CN2C(=O)[C@H](CC)NC(=O)[C@H](C)NC)[nH]c2cc(F)ccc12 [Birinapant] | – | -606
Cc1cc(Nc2cc(CN3CCOCC3)c3nc(C)c(Cc4ccc(Cl)cc4F)n3n2)n[nH]1 [Gandotinib] + CC[C@H](NC(=O)[C@H](C)NC)C(=O)N1C[C@@H](O)C[C@H]1Cc1c(-c2[nH]c3cc(F)ccc3c2C[C@@H]2C[C@H](O)CN2C(=O)[C@H](CC)NC(=O)[C@H](C)NC)[nH]c2cc(F)ccc12 [Birinapant] | 66.5 | –
NS(=O)(=O)OC[C@@H]1C[C@@H](n2ccc3c(N[C@H]4CCc5ccccc54)ncnc32)C[C@@H]1O + CC[C@H](NC(=O)[C@H](C)NC)C(=O)N1C[C@@H](O)C[C@H]1Cc1c(-c2[nH]c3cc(F)ccc3c2C[C@@H]2C[C@H](O)CN2C(=O)[C@H](CC)NC(=O)[C@H](C)NC)[nH]c2cc(F)ccc12 [Birinapant] | -120 | -1280
CCC(=O)NCC[C@@H]1CCc2ccc3c(c21)CCO3 [Ramelteon] + CC[C@H](NC(=O)[C@H](C)NC)C(=O)N1C[C@@H](O)C[C@H]1Cc1c(-c2[nH]c3cc(F)ccc3c2C[C@@H]2C[C@H](O)CN2C(=O)[C@H](CC)NC(=O)[C@H](C)NC)[nH]c2cc(F)ccc12 [Birinapant] | 10.8 | –
COCC[n+]1c2c(n(Cc3cnccn3)c1C)C(=O)c1ccccc1C2=O [Sepantronium bromide] + CC[C@H](NC(=O)[C@H](C)NC)C(=O)N1C[C@@H](O)C[C@H]1Cc1c(-c2[nH]c3cc(F)ccc3c2C[C@@H]2C[C@H](O)CN2C(=O)[C@H](CC)NC(=O)[C@H](C)NC)[nH]c2cc(F)ccc12 [Birinapant] | 55.3 | 281
NC(=O)c1c(OCc2c(F)cc(Br)cc2F)nsc1NC(=O)NCCCCN1CCCC1 + CC[C@H](NC(=O)[C@H](C)NC)C(=O)N1C[C@@H](O)C[C@H]1Cc1c(-c2[nH]c3cc(F)ccc3c2C[C@@H]2C[C@H](O)CN2C(=O)[C@H](CC)NC(=O)[C@H](C)NC)[nH]c2cc(F)ccc12 [Birinapant] | 11 | –
COc1cccc2nc(-c3cccs3)nc(NN3C(=O)C=C(C)C3=O)c12 + CC[C@H](NC(=O)[C@H](C)NC)C(=O)N1C[C@@H](O)C[C@H]1Cc1c(-c2[nH]c3cc(F)ccc3c2C[C@@H]2C[C@H](O)CN2C(=O)[C@H](CC)NC(=O)[C@H](C)NC)[nH]c2cc(F)ccc12 [Birinapant] | -105 | -1130
N[C@@H](CSC(c1ccccc1)(c1ccccc1)c1ccccc1)C(=O)O [S-Trityl-L-cysteine] + CC[C@H](NC(=O)[C@H](C)NC)C(=O)N1C[C@@H](O)C[C@H]1Cc1c(-c2[nH]c3cc(F)ccc3c2C[C@@H]2C[C@H](O)CN2C(=O)[C@H](CC)NC(=O)[C@H](C)NC)[nH]c2cc(F)ccc12 [Birinapant] | -23.2 | –
